Compound activity (PubChem)
Shown are actives, neighbours in structure and some others; about 12% of the full set was active somewhere.
Sfp PPTase inh = blocks B. subtilis Sfp PPTase activity. Q9F4F7. Biochemical Sfp PPTase activity, qHTS. Potency, µM, for the others: largest response in the series, negative = inhibition, hits mostly inhibitors. hit rate 3.5% among 310,000;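 note: the enzyme is Sfp with the accession as filed and its product quenches rhodamine fluorescence; 0% = enzyme reaction without inhibitor and -100% = no enzyme wells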
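Reaction rates are the 30-min fluorescence difference (ex 525, em 598 nm) in wells containing 15 nM Sfp, 5 uM rhodamine-CoA and 12.5 uM BHQ-2-YbbR at pH 7.6 with 10 mM MgCl2.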
HP1b chromo inh = blocks HP1-beta chromodomain binding to methylated histone tails. AlphaScreen HP1-beta / biotin-H3K9me3 peptide binding. hit rate 0.56% among 390,000. AID 540317. P83916. Potency, µM (highest dose often 114 µM), for inactives: top-dose activity change, negative = inhibition, most hits filed as inhibitors; note: nearly all actives have a fitted effect of over 70% in size
Target sequence (P83916 whole entry, looked up): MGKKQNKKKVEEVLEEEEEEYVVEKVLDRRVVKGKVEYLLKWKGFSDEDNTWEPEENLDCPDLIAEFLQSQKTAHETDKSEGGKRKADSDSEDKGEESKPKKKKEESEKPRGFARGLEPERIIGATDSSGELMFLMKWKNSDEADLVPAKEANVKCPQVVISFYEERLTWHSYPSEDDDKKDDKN
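Compound inhibition of the preformed complex between 50 nM HP1-beta and 50 nM biotinylated H3K9me3 peptide was read by AlphaScreen. Buffer was PBS pH 7.4 with 0.01% Tween-20. Incubations ran 30 min at room temperature, with 10 ug/mL donor/acceptor beads.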
BAZ2B inh = inhibitors of human BAZ2B bromodomain; AlphaScreen BAZ2B-H3K14Ac peptide displacement; Potency, µM (doses to about 114 µM), for inactives: at the top dose activity change, negative = inhibition, hits mostly inhibitors; hit rate 4.4% among 360,000; note: % is set by controls: 0 for no effect and ±100 for the full control effect; nearly all actives have a fitted effect of over 60% in size
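BAZ2B (50 nM) with biotin-H3(5-23)K14Ac peptide (50 nM) in PBS pH 7.4, 0.01% Tween-20, preformed 30 min, then compound 30 min at room temperature; top concentration 110uM. AlphaScreen streptavidin donor/nickel chelate acceptor beads (10 ug/mL final), 20 min dark, signal read.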
G9a block = blocks human histone lysine methyltransferase G9a; Q96KQ7; G9a H3K9 monomethylation, AlphaScreen, 2 h; Potency, µM (series often up to 102 µM), inactives show at the top dose activity, negative = inhibition, usual class: inhibitors; hit rate 8.8% among 350,000; AID 504332; note: % is set by controls: 0 for no effect and ±100 for the full control effect; nearly all actives have a fitted effect of over 75% in size
Target sequence (Q96KQ7 913-1193 limits assumed): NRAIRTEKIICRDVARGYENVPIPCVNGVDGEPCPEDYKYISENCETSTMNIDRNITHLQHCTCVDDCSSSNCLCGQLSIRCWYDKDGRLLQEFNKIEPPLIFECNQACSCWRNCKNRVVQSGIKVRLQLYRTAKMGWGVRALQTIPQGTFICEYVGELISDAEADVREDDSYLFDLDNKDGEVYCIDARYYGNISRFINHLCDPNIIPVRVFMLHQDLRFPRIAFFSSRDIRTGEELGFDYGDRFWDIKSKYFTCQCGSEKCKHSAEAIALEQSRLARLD
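Using a bead-based AlphaScreen, monomethylated H3K9 product from 2 h room-temperature reactions (G9a 20 nM, peptide 500 nM, SAM 20 uM) was detected with 0.5 ug/mL rabbit anti-H3K9me1 antibody.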
JMJD2A Tudor inh = blocks the human JMJD2A Tudor domain; O75164; AlphaScreen JMJD2A-Tudor / H3K4me3 peptide binding; Potency, µM (titrated, usually from 114 µM), for the others: at the top dose activity change, negative = inhibition, usual class: inhibitors; hit rate 4.4% among 390,000; note: % is set by controls: 0 for no effect and ±100 for the full control effect; nearly all actives have a fitted effect of over 50% in size
PLK1 PBD block = inhibitors of human PLK1 polo-box domain binding; P53350; Plk1 PBD binding of FITC phosphopeptide, fluorescence polarization; Potency, µM, for inactives: max response, negative = inhibition, most hits filed as inhibitors; hit rate 2.8% among 360,000; AID 720504; note: series mostly up to about 57 µM; % is set by controls: 0 for no effect and ±100 for the full control effect; nearly all actives have a fitted effect of over 65% in size
Starred values were filed as active, the others as inactive; ? = inconclusive; . = no result shown; [ ] = remark or other dose. Calls come from the whole dose curve; as a rule, active = well fitted curve in the direction sought with a large enough effect; inconclusive = small, poorly fitted or top-dose-only effect, or another doubt; inactive = no such curve, though single readings can be large; an effect the other way counts as inactive or inconclusive. Potency is the fitted concentration of half-maximal effect.

SMILES	Sfp PPTase inh	HP1b chromo inh	BAZ2B inh	G9a block	JMJD2A Tudor inh	PLK1 PBD block
CC(C)(C)c1ccc(OCC(O)CSc2ncn[nH]2)cc1 (stereo not given)	-12.8%	29.9%	-8.4%	8.91µM*	31.6µM*	-6.3%
C(=N\n1c2ccccc2c2ccccc21)/c1ccccc1	-12.8%	44.5%	23.3%	19.1%[59 µM]	-4.2%	2.4%
CN(Cc1cc2ccccc2[nH]c1=O)C(=O)c1cccs1	12.6%	27.9%	9.5%	-0.6%	-14.7%	-13.7%
CC(=O)SC[C@@H](Cc1ccccc1)C(=O)NCC(=O)OCc1ccccc1	19.9%	.	.	14.7%[5.15 µM]	.	.
OC(C1=CC(=Cc2ccncc2)c2ccccc21)c1ccncc1 (stereo not given)	.	8.5%[57 µM]	.	.	-13.8%	-25.0%
O=C(Nc1nc(-c2cccs2)cs1)C1CC(=O)N(c2ccc3c(c2)OCCO3)C1 (stereo not given)	.	3.1%	.	.	-18.4%	.
Cc1ccc(C(=O)n2nc(C)c(S(=O)(=O)N3CCOCC3)c2C)cc1	.	29.0%[57 µM]	-0.6%	-41.4%[59 µM]	5.1%	.
Cc1ccc(S(=O)(=O)NCCNC(=O)CN2CCOCC2)cc1	8.3%	11.9%	3.1%	17.7%	-3.5%	-7.0%
CC(C)=C1C2CCC1C(C(=O)Nc1sc(C)c(-c3ccc(C(C)C)cc3)c1C(N)=O)C2C(=O)O (stereo not given)	?	-8.7%	1.7%	6.3%[59 µM]	-31.4%	29.9µM*
CCCCn1c(=O)nc2n(-c3ccc(C)cc3)c3ccccc3cc-2c1=O	-17.8%	.	5.2%	17.8%	-4.6%	-1.1%
CSc1nc(NCc2ccco2)c2sc3nc(C(C)C)c4c(c3c2n1)CC(C)(C)OC4	?	7.7%	-2.8%	?	-19.8%	-6.4%
COc1cc(C(=O)Nc2ccc3oc(-c4ccc(C)c(Br)c4)nc3c2)cc(OC)c1OC	.	34.1%	-1.9%	?	-21.9%	.
COc1ccc2[nH]cc(CCNc3ncnc4ccc(-c5c(C)noc5C)cc34)c2c1	13.0%	.	.	-43.2%[0.501 µM]	.	.
O=C(NNC(=S)Nc1ccc(Cl)c(Cl)c1)c1ccccn1	7.1%	-1.6%	4.47µM*	.	25.1µM*	-16.2%
COc1ccc(CC(=O)Nc2nc(OCCN3CCCC3=O)cnc2-c2cccc(C(F)(F)F)c2)cc1	.	.	.	.	.	-11.0%
C=CCNC(=O)C1CC1(c1cccc(C)c1)c1cccc(C)c1 (stereo not given)	.	19.5%	.	.	-3.6%	-5.3%
CN1/C(=C\C(=S)NC(=O)c2cccc(Br)c2)C(C)(C)c2ccccc21	?	?	10µM*	14.1µM*	20µM*	-17.5%
COc1ccc(/C(C)=N/NC(=O)CNC(=O)/C=C\c2ccccc2)c(OC)c1	-2.2%	15.8%	?	25.7%	-12.1%	-11.9%
N#Cc1ccc(OC(=O)c2cnccn2)cc1	-18.3%	7.6%	79.4µM*	31.6µM*	?	?
O=S(=O)(Nc1ccc2c(c1)OCCO2)c1c(F)cccc1F	-4.2%	19.3%	-8.2%	39.8µM*	-12.2%	-25.4%
O=C1C(=O)N(CCO)C(c2cccc(F)c2)/C1=C(\O)c1ccc(Cl)cc1 (stereo not given)	18.3%	32.8%	?	8.7%[0.501 µM]	-23.0%	-6.3%
COc1cccc(/C=C2\SC(=S)N(CCCC(=O)N3CCCCC3CCO)C2=O)c1 (stereo not given)	-23.6%	-35.9%[57 µM]	25.1µM*	?	20µM*	0.4%
COc1cccc(/C=C2\SC(=S)N(CCCC(=O)N3CCCC3)C2=O)c1	-23.6%	?	31.6µM*	39.8µM*	44.7µM*	-9.1%
Cc1ccc(Cl)cc1N1CCN(C(=O)c2cn(C)c3ccc(S(=O)(=O)N4CCCC4)cc3c2=O)CC1	.	1.2%	.	-7.8%[59 µM]	-30.0%	.
Cc1ccc(OC(C)C(=O)N2CC(=O)Nc3ccccc32)cc1 (stereo not given)	12.7%	23.2%	-8.3%	3.55µM*	-13.0%	-0.4%
SMILES	Sfp PPTase inh	HP1b chromo inh	BAZ2B inh	G9a block	JMJD2A Tudor inh	PLK1 PBD block
N/C(=N\OC(=O)c1ccc(Cl)cc1Cl)c1ccccn1	6.2%	18.4%	0.8%	89.1µM*	-17.5%	?
COC(=O)CC1Oc2ccc(F)cc2-n2cc(-c3ccc(Cl)cc3)nc21 (stereo not given)	.	0.2%	-28.3%	-2.2%[59 µM]	-15.3%	.
Cc1cccc(C(C)(C)C)c1OCCn1ccnc1	2.1%	50.1µM*	79.4µM*	17.8µM*	1.26µM*	-6.7%
COc1cc(NS(=O)(=O)c2ccc(Nc3nc(-c4cccc([N+](=O)[O-])c4)cs3)cc2)nc(OC)n1	3.5%	?	44.7µM*	50.1µM*	?	?
COC(=O)c1cc(OC)c(OC)cc1NC(=S)Nc1cccc(C(C)=O)c1	-16.2%	5.1%	4.7%	10µM*	22.4µM*	-20.2%
COc1ccc(N(CC(=O)NCc2ccc(F)cc2)C(=O)Cn2nnc(-c3ccc(C)o3)n2)cc1OC	14.3%	-15.8%	8.0%	6.8%	-12.6%	-4.4%
CC(=O)c1ccc(S(=O)(=O)N2CCCC2)cc1	16.3%	6.3%	13.6%	-60.7%[59 µM]	-10.8%	-11.2%
CCS(=O)(=O)N1CCN(CC2CC3C=CC2C3)CC1 (stereo not given)	-16.4%	?	50.1µM*	11.2µM*	1.26µM*	-5.1%
O=C(OCC(=O)c1ccc(Cl)s1)c1cnccn1	1.6%	0.1%	?	35.5µM*	-28.8%	-11.0%
CSc1cc2c(s1)c1cnn(Cc3cccc(O)c3)c(=O)c1n2C	.	.	.	.	-30.6%	.
O=C(NCc1cccs1)c1ccc(S(=O)(=O)N2CCCCC2)cc1	4.4%	-19.7%	-10.5%	2.7%	?	13.4µM*
CCCCNCCOCCOc1ccccc1-c1ccccc1	-6.2%	?	?	?	1.41µM*	-8.6%
CNC(=S)NNC(=O)COc1ccc(C)c(C)c1	4.9%	7.8%	-5.1%	31.6µM*	50.1µM*	-9.0%
ON(CCc1ccccn1)Cc1ccccc1	.	44.2%	.	.	-7.6%	1.9%
CN(CCN(C)C(C)(C)C)C(=O)C(c1ccccc1)c1ccccc1	-29.2%	?	?	?	20µM*	3.2%
COc1ccc(/C=C/C(=O)NCC(c2ccc(F)cc2)N2CCOCC2)cc1OC (stereo not given)	3.5%	50.5%	-1.5%	79.4µM*	-5.1%[11.4 µM]	-10.9%
CCOC(=O)c1cc(C)n(CC2CCC(C(=O)Nc3ccc(OCC)cc3)CC2)c1C (stereo not given)	.	19.0%	-11.3%	-30.1%[59 µM]	-7.2%	.
